Source: PubChem (several laboratories)
TLR9-MyD88 inh: inhibitors of TLR9-MyD88 association in cells, primary screen, cell-based, CHO, BLA complementation, fluorescence. actives 0.21% (n = 340,000). inhibition, % at 4.98 µM. CCF4 FRET ratio. AID 504734, 2011. Toll-like receptor 9 (Homo sapiens) + Myeloid differentiation primary response protein …;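 active = inhibition above the mean over all tested compounds plus 3 SD, cut at about 21% in these data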;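 also: 0% = DMSO only wells and 100% = clavulanate BLA inhibitor control wells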
Neddyl block: inhibitors of cullin neddylation, primary screen, biochemical, TR-FRET, uHTS, NAE and Ubc12; inhibition, % at 25 µM; actives 0.58% (n = 360,000); in the data active = inhibition above about 36%
TLR4 MyD88 comp: inhibitors of TLR4-MyD88 association in cells, primary screen, cell-based, HeLa CL3-4, BLA complementation, FRET ratio. Toll-like receptor 4 (Homo sapiens) + Myeloid differentiation primary response protein …. HeLa CL3-4 TLR4/MyD88 BLA complementation. inhibition, % at 8.4 µM. actives 0.18% (n = 200,000). AID 861, 2007; in the data active = inhibition above about 25%;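 also: 0% = vehicle and 100% = reference inhibitor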
NOD2 RIPK2 PPI: NOD2-RIPK2 binding disruptors in cells, primary screen, fluorescence, CHO cells, BLA complementation | actives 0.38% (n = 360,000) | CCF4 ratio | inhibition, % at 4.98 µM | AID 624267, 2012 | Receptor-interacting serine/threonine-protein kinase 2 (Homo sapiens), O43353; in the data active = inhibition above about 21%;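 also: 0% = vehicle only and 100% = reference blocker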
GC-A act: GC-A stimulated cGMP production enhancers – HEK293 GC-A cells, cGMP TR-FRET, EC30 ANP, primary screen; 0% at EC30 ANP, 100% saturating ANP; activation, % at 10 µM; actives 0.14% (n = 370,000); AID 1671463, 2021; in the data active = activation above about 40%
GC-B act: human GC-B receptor activators, primary screen, HEK293 GC-B cells, cGMP TR-FRET, EC30 CNP; actives 0.11% (n = 370,000); Atrial natriuretic peptide receptor 2 (Homo sapiens), P20594; AID 1920062, 2024; 0% at EC30 CNP, 100% saturating CNP; activation, % at 10 µM;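 active = activation at 10 µM reaching about 35% in either raw or pattern-adjusted values, limit read from the data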
TLR4-MyD88 conf: TLR4-MyD88 association inhibitors, retest, confirmation, cell-based, HeLa CL3-4, BLA complementation, FRET ratio. inhibition, % at 8.4 µM. actives 50% (n = 350). CCF4 FRET ratio. shares compounds with TLR4 MyD88 comp;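 active = mean inhibition across three repeat runs above about 25% carried over from the earlier screen, limit read from the data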;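 also: plate controls were DMSO only for no effect and clavulanic acid blocking BLA at full dose for full effect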
BLA inh HeLa: beta-lactamase inhibition flagged in TLR4-MyD88 counter-screen. shares compounds with TLR4 MyD88 comp. HeLa BLA reporter, CCF4 FRET ratio. inhibition, % at 8.4 µM. actives 63% (n = 350);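 active = mean inhibition over three repeats above about 26% taken from the earlier screen, limit read from the data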;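 also: HeLa cells stably expressing beta-lactamase reporter as counterscreen for TLR4-MyD88 inhibitors; 0% = DMSO and 100% = clavulanic acid full inhibition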
TLR9-MyD88 cf: TLR9-MyD88 association inhibitors, retest, confirmation, cell-based, CHO, BLA complementation, fluorescence, triplicate; shares compounds with TLR9-MyD88 inh; CCF4 FRET ratio; inhibition, % at 4.98 µM; actives 51% (n = 680); AID 540250, 2011;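 active = mean inhibition across three repeats above about 21% taken from the earlier screen, limit read from the data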;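 also: blue over green emission ratio reports constitutive TLR9 MyD88 association via BLA complementation; 0% = DMSO vehicle wells and 100% = clavulanate BLA inhibitor wells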
BLA nonselective: beta-lactamase reporter inhibitors in CHO cells, artefact control for TLR9-MyD88 binding inhibitor project, cell-based, fluorescence | shares compounds with TLR9-MyD88 inh | CHO-BLA cells, CCF4 FRET ratio, BLA reporter | inhibition, % at 4.98 µM | actives 7% (n = 680);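 active = mean inhibition above a 50% cutoff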;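 also: counterscreen of TLR9-MyD88 hits on CMV-driven BLA in CHO-K1 cells; 0% = DMSO alone and 100% = clavulanate blocking BLA; higher means less blue over green ratio so more BLA blockade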
TLR9 CHO cytotox: CHO cell viability loss – luminescence, single concentration, cytotoxicity control for TLR9-MyD88 binding inhibitor project | shares compounds with TLR9-MyD88 inh | TLR9-MyD88 CHO cells cytotoxicity | inhibition, % at 4.98 µM | actives 39% (n = 680) | AID 588336, 2011; in the data active = inhibition above about 11%
An asterisk follows results filed as active; x = not tested or not shown. In the library only some 1.2% were active in any assay of this set; here they are far more common.

SMILES	TLR9-MyD88 inh	Neddyl block	TLR4 MyD88 comp	NOD2 RIPK2 PPI	GC-A act	GC-B act	others
CCC1(C)OC(c2ccccc2)=C/C(=C/C=C2C(=O)NC(=O)NC2=O)O1 (stereo not drawn)	33.2*	1.0	15.7	11.8	-48.8	-9.8	TLR9-MyD88 cf=24.8*;BLA nonselective=21.8;TLR9 CHO cytotox=2.6
Cc1ccc(/C=C2\C(=O)NC(=S)N(c3ccc(F)cc3)C2=O)s1	-11.8	0.3	26.1*	0.0	28.2	9.9	TLR4-MyD88 conf=18.9;BLA inh HeLa=-16.3
COc1cc2c(cc1OC)[C@H]1C(=O)c3ccc4c(c3O[C@H]1CO2)C[C@@H](C(C)(C)O)O4	0.9	6.6	x	-9.5	55.8*	3.1
COc1cc2c(cc1O)C[C@H]1NCCc3cc4c(c-2c31)OCO4	1.5	24.5*	-16.5	-5.7	-6.5	-10.7
COc1cc2c(cc1OC)-c1c3c(cc4c1[C@@H](C2)N(C)CC4)OCO3	-8.4	-55.5	-1.7	-1.3	1.2	-9.4
CCOP(=O)(OCC)C(c1ccccc1)N(C)C=O (stereo not drawn)	-4.9	2.7	-6.1	58.4*	2.7	8.2
Cc1cc(C)cc(N2C(=O)NC(=O)/C(=C\c3cccn3-c3ccc(Cl)cc3)C2=O)c1	1.8	5.7	3.1	-1.8	7.2	8.5
O=C(N/N=C/c1c(O)n(Cc2ccccc2)c(=O)[nH]c1=O)c1ccccc1O	-2.3	41.0*	15.2	-2.7	0.2	-4.2
CCCc1cc(=O)oc2cc(OCC(=O)N3CCN(Cc4ccc5c(c4)OCO5)CC3)ccc12	0.7	25.0	x	-3.8	5.0	-0.3
CCn1c(O)c(C=Nc2ccc(N3CCOCC3)cc2)c(=O)n(CC)c1=S	15.8	-12.0	43.7*	9.9	3.5	-13.6	TLR4-MyD88 conf=49.8*;BLA inh HeLa=68.7*
CCC1(Cc2ccccc2)C(=O)NC(=S)N(C)C1=O (stereo not drawn)	-8.6	4.2	x	-2.0	1.2	7.8
Cc1cc(C)cc(N2C(=O)NC(=O)/C(=C\c3cccn3-c3ccccc3)C2=O)c1	22.2*	-1.3	23.7	15.3	9.8	8.7	TLR9-MyD88 cf=18.4;BLA nonselective=3.1;TLR9 CHO cytotox=9.4
CN=C1CN=C(c2ccc[nH]2)c2cc(Cl)ccc2N1	x	x	x	x	19.7	-8.6
COP(=O)(OC)OC=C(Cl)Cl	x	x	x	x	-1.1	2.9
CCCCn1c(C)c(C(=O)O)c2cc(OC)c3ccccc3c21	-0.7	22.2	x	-8.0	-4.0	-2.4
CCOC(=O)[C@]12Cc3cc(C)ccc3[C@H]1N(C(C)C)C(=O)c1ccccc12	x	8.0	x	13.7	-10.9	-3.8
O=[N+]([O-])/C=C/c1c(Cl)cccc1Cl	-1.9	-11.0	x	4.1	9.7	5.7
O=C(N/N=C/c1c(O)n(Cc2ccc(F)cc2)c(=O)[nH]c1=O)c1ccccc1O	-13.1	31.9	8.2	-4.3	-7.8	-2.2
CC(=O)c1c(C)n(Cc2ccccc2)c2ccc(O)cc12	-3.1	6.9	x	-5.0	73.9*	15.3
CCOP(=S)(OCC)Oc1cc(C)nc(C(C)C)n1	2.1	2.0	x	-7.6	1.6	74.4*
COc1ccc2c3c([nH]c2c1)[C@H](C=C(C)C)N1C(=O)[C@@H]2CCCN2C(=O)[C@@H]1C3	x	x	x	x	-1.0	0.1
COc1ccccc1N1C(=O)NC(=O)/C(=C\c2cnn(-c3ccccc3)c2)C1=O	-17.3	1.1	10.0	6.3	52.1*	11.0
COC(=O)c1c(C)n(Cc2ccccc2)c2ccc(O)cc12	0.1	7.6	-9.5	-14.9	79.8*	5.0
CN1C(=O)C(=Cc2ccc(SC3CCCCC3)o2)C(=O)N(C)C1=O	-3.0	-2.6	-14.1	-7.8	46.5*	-2.0
Cc1c(C(=O)C(=O)N2CCOCC2)c2ccccc2n1Cc1ccccc1	-1.4	0.0	x	10.5	4.0	3.5
SMILES	TLR9-MyD88 inh	Neddyl block	TLR4 MyD88 comp	NOD2 RIPK2 PPI	GC-A act	GC-B act	others
CCCc1cc(=O)oc2cc(OCC(=O)N3CCC(C(=O)O)(c4ccccc4)CC3)ccc12	-11.3	40.6*	x	-9.4	4.1	-7.5
N#CC1=C(N)Oc2cc(O)ccc2C1c1ccc2c(c1)OCO2 (stereo not drawn)	x	12.4	10.0	-9.8	44.4*	7.3
CC12CCC(=O)CC1CCC1C2C(=O)CC2(C)C1CCC2(C)O (stereo not drawn)	-3.1	0.5	x	-6.2	3.7	0.1
CCCCCCn1c(N)c(C(=O)NCCN2CCOCC2)c2nc3ccccc3nc21	-24.7	x	-18.9	-13.2	28.4	35.7*
COc1cc(/C=C(/C)[N+](=O)[O-])ccc1OCc1ccccc1Cl	34.0*	1.2	16.7	81.0*	x	x	TLR9-MyD88 cf=33.8*;BLA nonselective=8.6;TLR9 CHO cytotox=98.9*
CCOP(=O)(OCC)C(NC(=O)c1ccccc1)C(Cl)(Cl)Cl (stereo not drawn)	-2.2	6.5	-14.8	4.6	1.8	1.0
O=C1NC(=O)N(Cc2ccccc2)C(=O)/C1=C/c1cnn(-c2ccccc2)c1	x	x	5.7	x	x	x
OC1CN2CCCC(O)C2C1O (stereo not drawn)	x	x	x	x	2.3	2.5
CCOC(=O)c1c(C)n(Cc2ccccc2)c2ccc(O)cc12	-5.3	12.0	-17.7	-7.4	85.9*	4.9
CCn1c(O)c(C=Nc2ccc(N3CCOCC3)c(Br)c2)c(=O)n(CC)c1=S	5.5	30.9	-3.1	3.6	5.5	-1.8
